Compounds with a hit are over-represented: about 1.9% of the library has one in this group of screens.
TDP43 rescue – rescues yeast growth from TDP-43 toxicity; TDP-43 expressing yeast growth rescue, BacTiter-Glo, 24 h; Potency, µM (series often up to 46.1 µM), inactives show at the top dose growth rescue (activation), usual class: activators; 410,000 tested, 1.8% active; AID 652104; further: potency means the concentration at half of the fitted maximal effect; % of control where 0% means no effect; nearly all actives have a fitted effect of over 50% in size
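Growth rescue of TDP-43-toxic yeast measured as ATP luminescence (BacTiter-Glo). Cells grown to mid-log in raffinose, induced in galactose at OD600=0.02, exposed to compound 24 hr at 30 deg C.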
aSyn rescue – rescues yeast growth from alpha-synuclein toxicity; Yeast expressing alpha-synuclein, growth rescue, BacTiter-Glo, 24 h; Potency, µM (highest dose often 46.1 µM), for inactives: at the highest dose growth rescue (activation), actives largely listed as activators; 370,000 tested, 0.14% active; AID 652106; further: potency means the concentration at half of the fitted maximal effect; % of control where 0% means no effect; nearly all actives have a fitted effect of over 65% in size
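Readout is rescue of growth in alpha-synuclein-expressing yeast, so inhibitors of toxicity appear as activators. Growth after 24 hr at 30 deg C in galactose medium is quantified by luminescence.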
PTHR1 agonist – agonists of human PTHR1 parathyroid hormone receptor | Potency, µM (highest dose often 115 µM), without a hit: top-dose activation, actives largely listed as activators | Q03431 | 410,000 tested, 0.075% active | HEK293 GP2 PTHR1 cells, GloSensor cAMP luminescence, 1 h; further: potency means the concentration at half of the fitted maximal effect; nearly all actives have a fitted effect of over 55% in size
Target sequence (Q03431 whole entry, looked up): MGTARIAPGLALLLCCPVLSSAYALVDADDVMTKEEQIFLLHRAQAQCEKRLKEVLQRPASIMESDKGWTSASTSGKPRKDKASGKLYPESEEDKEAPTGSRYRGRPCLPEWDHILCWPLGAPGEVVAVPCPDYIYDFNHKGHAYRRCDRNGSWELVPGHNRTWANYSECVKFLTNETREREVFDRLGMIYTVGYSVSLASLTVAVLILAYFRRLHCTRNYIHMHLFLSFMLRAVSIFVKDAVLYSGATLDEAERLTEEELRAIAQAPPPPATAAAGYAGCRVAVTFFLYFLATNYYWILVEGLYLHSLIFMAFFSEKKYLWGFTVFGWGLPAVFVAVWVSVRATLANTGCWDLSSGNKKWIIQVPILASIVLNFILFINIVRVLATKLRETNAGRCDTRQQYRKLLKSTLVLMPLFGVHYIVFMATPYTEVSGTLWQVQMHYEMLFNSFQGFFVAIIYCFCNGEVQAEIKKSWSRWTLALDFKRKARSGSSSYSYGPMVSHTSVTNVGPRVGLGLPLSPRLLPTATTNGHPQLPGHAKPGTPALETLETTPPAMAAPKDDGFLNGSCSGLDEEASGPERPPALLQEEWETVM
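HEK-293-derived GP2 cells expressing PTHR1 and a GloSensor cAMP reporter, 3,000/well, plated overnight, given luciferin plus IBMX (each 0.5 mM as added) for 1 h at 37 °C, then compound for 1 h at 37 °C. Luminescence was read after 15 min at room temperature.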
FUS suppressor – FUS proteinopathy suppression in yeast. S. cerevisiae FUS-expressing, growth rescue, OD600, 24 h. Potency, µM (top dose mostly 76.6 µM), most hits filed as activators. 390,000 tested, 0.24% active. AID 1347120;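 further: potency means the concentration at half of the fitted maximal effect; plate controls were DMSO vehicle for no effect and reference control for full effect; nearly all actives have a fitted effect of over 55% in size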
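Yeast expressing FUS under galactose induction, OD 0.005 in 2% galactose medium; compounds in a dilution series, 24 h at 30C. Growth rescue by absorbance at 600 nm; CP55940 positive control, DMSO negative.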
Abeta rescue – compounds reversing amyloid beta toxicity in yeast | yeast expressing A-beta42, growth rescue, OD600, 48 h; response scale: 0% DMSO, 100% iron-clioquinol control | 410,000 tested, 0.063% active | Potency, µM (highest dose often 46.1 µM), actives largely listed as activators; further: potency means the concentration at half of the fitted maximal effect; nearly all actives have a fitted effect of over 55% in size
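Growth rescue measured by 600 nm absorbance after 48 h yeast culture at 30 C with compound. Values normalized between DMSO and an equimolar ferric chloride plus clioquinol control.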
LDHA inh – inhibitors of human lactate dehydrogenase A. P00338. purified LDHA, NADH/diaphorase-resazurin fluorescence; active compounds read low. activity change, % (values are at about 110 or 230 µM). 480,000 tested, 0.15% active. AID 1347041; in the data active means activity change below about -30%; inconclusive means mostly about -25% to -30%;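 further: plate controls were DMSO wells for no effect and wells without enzyme for full effect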
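Resorufin fluorescence (ex540/em590), read at 0 and 20 min after diaphorase/resazurin addition, reports the NADH left after a 5 min room-temperature reaction of 2 nM human LDH5 with 0.06 mM NADH and 0.2 mM pyruvate.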
* = called active by the depositor; i = inactive; ? = inconclusive; / = no result shown; ! = repeats disagree; [ ] = remark or other dose. Unless noted, the call rests on the fitted dose curve; in most records, active means well fitted curve in the direction sought with a large enough effect; inconclusive means small, poorly fitted or top-dose-only effect, or another doubt; inactive means no such curve, though single readings can be large; an effect the other way counts as inactive or inconclusive.

SMILES | TDP43 rescue | aSyn rescue | PTHR1 agonist | FUS suppressor | Abeta rescue | LDHA inh
CCCC(=O)Nc1ccc(Cl)c(-c2nc3ccccc3o2)c1 | / | / | / | / | / | 0.1
O=C(c1cc(-c2ccco2)nc2ccccc12)N1CCCCCC1 | / | / | / | / | / | 2.0
NC(=S)NN=Cc1nccc2ccccc12 | 21.4% | 20µM* | -2.3% | i | ? | 18.9
CSc1nc(C)c(Oc2ccccc2)c(=O)n1C | 13.1% | -3.3% | -7.4%[57.5 µM] | i | i | -3.6
CSc1ccc(Cc2ccc(Cl)cc2Cl)nn1 | 11.2µM* | 0.0% | -10.0%[57.5 µM] | i | i | -5.1
C=CCn1c(COc2ccc(C(C)(C)C)cc2)nnc1SCc1c(F)cccc1Cl | / | / | / | / | / | 9.5
Cc1c(C(=S)Nc2ccccc2)cnn1-c1ccc([N+](=O)[O-])cc1 | 12.6µM* | 16.3% | -30.1% | / | i | -2.6
O=C(/C(C=Nc1ccccc1F)=C(/O)c1ccco1)C(F)(F)F | / | / | / | / | / | 5.4
Cn1c(-c2ccccc2)cc2onc(-c3ccccc3)c2c1=O | 27.6% | 0.6% | -45.0% | i | i | 0.5
O=[N+]([O-])c1cccc(N/N=C/c2cccc(O)c2O)c1 | 12.6µM* | 15.6% | -36.5% | i | i | 28.7
COc1cc(C(=O)N/C(=C\c2cn(C)c3ccccc23)C(=O)NCCO)cc(OC)c1OC | / | / | / | / | / | -2.6
O=[N+]([O-])c1cc(C(F)(F)F)ccc1NCCc1c[nH]c2ccccc12 | 22.4µM* | 4.1% | -0.9% | i | i | -4.4
CSc1nnc2c3cc(F)ccc3n(C)c2n1 | 6.31µM* | 2.82µM* | i | i | i | -16.5
CC(C)[C@H](NC(=O)[C@@H](NC(=O)C1CC(=O)N(c2ccc(F)cc2)C1)C(C)C)C(=O)O (stereo not given in full) | / | / | / | / | / | 3.6
Cc1ccc(OCc2cc(C(=O)N3CCC(C(O)C(C)C)CC3)no2)cc1C (stereo not given) | 15.8µM* | 12.2% | -19.3% | ? | i | -0.2
CC(=O)Nc1cccc(C(=O)NCc2nc(C)cs2)c1 | / | / | / | / | / | 0.5
Cc1ccc(Nc2ncnc3onc(C)c23)cc1Cl | 35.5µM* | / | -10.1% | i | i | -4.5
Cc1cc(OCc2nc(-c3cccnc3)no2)c(C)cc1Br | 1.0% | 0.8% | i | i | i | -1.0
COC(=O)c1scc(-c2ccc(C)cc2)c1S(=O)(=O)N1CCN(c2ccc(OC)cc2)CC1 | 0.0% | / | -3.0% | 22.4µM* | i | 1.3
Cc1ccc2c(COC(=O)Cc3n[nH]c(=O)c4ccccc34)cc(=O)oc2c1 | / | / | / | / | / | 7.7
O=C(Cc1ccccc1[N+](=O)[O-])OCC(=O)c1ccccc1Br | 12.6µM* | 1.9% | -33.7% | i | i | -11.6
O=C(NCc1nc2ccccc2[nH]1)C1=C[C@H](c2ccc(C(F)(F)F)cc2)C[C@H](OCc2ccc(CO)cc2)O1 | -1.2% | -11.0% | -35.9% | 25.1µM* | i | 1.4
COC(=O)c1ccc(COc2cccc(C=O)c2)o1 | / | / | / | / | / | -0.3
O=C(CSc1ncccn1)N1CCN(C(=O)CSc2ncccn2)CC1 | 0.4% | 0.3% | i | / | i | -8.7
CCOC(=O)C1CCN(C(=S)Nc2ccccc2)CC1 | -11.4% | -1.7% | ? | i | i | -0.7
SMILES | TDP43 rescue | aSyn rescue | PTHR1 agonist | FUS suppressor | Abeta rescue | LDHA inh
CCN(Cc1ccccc1)C(=S)NC(=O)c1ccccc1Br | 23.7% | 12.4% | -19.8% | i | 10µM* | -5.9
COc1cccc(CNc2nc3cc(-c4cscc4C)sc3c(=O)n2C)c1 | 20µM* | ? | -49.9% | ? | i | -5.7
COc1ccccc1N1CCN(C(=O)c2cccc(Oc3ccccc3)c2)CC1 | 35.5µM* | 4.6% | -24.9% | i | i | -1.5
O=C(/C(=C/c1ccc(Cl)cc1)c1nc2ccccc2[nH]1)c1cccs1 | 3.16µM* | -22.7% | -93.8% | i | i | -11.1
COc1cc(C(O)c2nc(-c3ccc(C)c(C)c3)cs2)ccc1F (stereo not given) | 35.5µM* | ? | i | i | i | 0.2
O=C(Nc1ccc(Cl)cc1)Nc1cccnc1 | -13.1% | 0.7% | -2.9% | i | i | -34.2*
COC(=O)CNC(=O)c1cccc2c(=O)c(C)c(-c3ccccc3)oc12 | / | / | / | / | / | 2.2
O=C(CSc1ccccc1F)Nc1ccc(N2CCOCC2)cc1 | 14.1% | 2.3% | -23.4% | i | i | -1.4
Cc1ccc(OCc2cc(C(=O)N3CCCCCCC3)no2)cc1C | 4.3% | -0.1% | -9.0% | i | i | 2.4
COc1ccccc1NC(=O)CN1C(=O)COc2ccc(C)cc21 | ? | 1.4% | i | i | i | -7.0
Cc1ccccc1-n1c(SCc2ccc(Cl)cc2)nc2[nH]ncc2c1=O | 17.2% | / | i | ? | i | -1.8
COc1cc(-c2cc(OC)c3c(C)oc(C)c3c(=O)c2)ccc1OC(=O)c1cccc(Cl)c1 | 20µM* | / | -72.3% | ? | i | 0.4
Cc1nc(NCc2ccccn2)c2c3c(sc2n1)CCCC3 | 21.9% | -0.4% | -4.1% | i | i | -6.8
Cc1ccc(Sc2ccc(CO)cc2[N+](=O)[O-])cc1 | 14.1µM* | 23.6% | -6.5% | i | i | -8.3
O=C(Nc1ccc(Cl)cc1)P(=O)(O)c1ccccc1 | 17.8µM* | -0.4% | i | i | i | -2.4
COc1cc(NC(=O)c2cc(C)on2)cc(C(=O)Nc2cccc(C(F)(F)F)c2)c1 | 12.6µM* | 1.2% | -35.1% | i | i | 2.0
COc1cc2oc3ccc(C#Cc4ccccn4)cc3c(=O)c2cc1OC | 9.4% | 12.6µM* | -22.7% | i | i | -11.0
CCOc1ccc(NC2SC(=O)N(Cc3ccccc3)C2=O)cc1 (stereo not given) | 12.6µM* | / | -14.2% | i | ? | -1.3
COC(=O)N1C(=O)[C@](c2ccccc2)(C2CCCC2)N1C(=O)OC | 14.1µM* | 2.3% | -94.8% | i | i | -13.6
CCCCN(CCCC)Cc1ccc(C(=O)NNC(=O)Nc2ccccc2)o1 | -5.4% | -3.0% | i | i | i | -7.8
O=C(NCCc1ccccc1)c1cc(-c2ccccn2)nc2ccccc12 | / | / | / | / | / | -11.7
COc1ccc([C@H]2Cc3cc(O)cc(O)c3C(=O)O2)cc1O | 15.6% | 7.7% | -94.8% | i | i | 0.6
CCCCC#Cc1ccc(C(=O)NNC(=O)Nc2ccccc2)o1 | -4.7% | 3.3% | -34.9% | i | i | -39.2*
CCCc1sc(C(=O)Nc2ccccc2O)cc1CC | / | / | / | / | / | 4.3
